Source: PubChem
CtBP-E1A inh: CtBP/E1A binding inhibition; AlphaScreen GST-E1A/His-CtBP binding, 1536-well; stronger effect = lower value; activity change, % (concentration not given with the values); 340,000 tested, 0.49% active; AID 651724; in the data active = activity change below about -65%; inconclusive = mostly about -30% to -63%
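Steps: dispense buffer (Tris pH 8.0, NaCl 300 mM, TCEP 1 mM, BSA, Tween 20); add 5X protein mix (GST-E1A, His-CtBP, 125 nM each); pin 23 nL compound; 2 h at 37 °C, dark; add 5X beads (50 ug/mL); 1 h; read.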
G9a block: blocks human histone lysine methyltransferase G9a; Q96KQ7; 350,000 tested, 8.8% active; AID 504332; G9a H3K9 monomethylation, AlphaScreen, 2 h; Potency, µM (top dose mostly 102 µM), hits mostly inhibitors; also: nearly all actives have a fitted effect of over 75% in size
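Methyltransferase reactions run at room temperature for 2 h (20 nM enzyme, 500 nM biotin-H3K9 peptide, 20 uM SAM) after a 15 min compound preincubation; product detected by AlphaScreen beads and anti-H3K9me1 antibody.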
JMJD2A Tudor inh: JMJD2A Tudor domain (human) inhibition | AlphaScreen JMJD2A-Tudor / H3K4me3 peptide binding | Potency, µM (top dose mostly 114 µM), actives largely listed as inhibitors | 390,000 tested, 4.4% active | AID 504339; also: nearly all actives have a fitted effect of over 50% in size
HP1b chromo inh: blocks HP1-beta chromodomain binding to methylated histone tails. 390,000 tested, 0.56% active. P83916. AlphaScreen HP1-beta / biotin-H3K9me3 peptide binding. Potency, µM (top dose mostly 114 µM), hits mostly inhibitors; also: nearly all actives have a fitted effect of over 70% in size
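Compound inhibition of the preformed complex between 50 nM HP1-beta and 50 nM biotinylated H3K9me3 peptide was read by AlphaScreen. Buffer was PBS pH 7.4 with 0.01% Tween-20. Incubations ran 30 min at room temperature, with 10 ug/mL donor/acceptor beads.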
BAZ2B inh: blocks human BAZ2B. Q9UIF8. AlphaScreen BAZ2B-H3K14Ac peptide displacement. Potency, µM (series often up to 114 µM), actives largely listed as inhibitors. 360,000 tested, 4.4% active. AID 504333; also: nearly all actives have a fitted effect of over 60% in size
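AlphaScreen luminescence quantifies BAZ2B engagement of H3K14Ac peptide; the protein and biotinylated peptide are both at 50 nM final, buffer PBS pH 7.4 with 0.01% Tween-20, all steps at room temperature.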
Six1-Eya2 blk: inhibitors of human Six1/Eya2 interaction; Q15475+O00167; AID 651725; activity change, % (no concentration beside the values); 360,000 tested, 0.56% active; AlphaScreen GST-Six1/His-Eya2 binding, biochemical; stronger effect = lower value; in the data active = activity change below about -65%; inconclusive = mostly about -30% to -63%
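GST-Six1 + His-Eya2 (5X stock: 250/500 nM); Tris pH 8.0, 300 mM NaCl, 0.05% BSA, 0.02% Tween 20; GSH donor/Ni acceptor beads; 1 h 37 °C dark; AlphaScreen readout.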
A number is an active result; i = inactive; ? = inconclusive; nt = no result shown; [ ] = remark or other dose. Hits are enriched below; roughly 10% of the tested compounds scored in any of these assays. Unless noted, calls follow the shape of the dose curve; as a rule, active = well fitted inhibition curve with a large enough effect; inconclusive = small, poorly fitted or top-dose-only effect; inactive = no such curve, though single readings can be large or run the other way.

SMILES	CtBP-E1A inh	G9a block	JMJD2A Tudor inh	HP1b chromo inh	BAZ2B inh	Six1-Eya2 blk
COCCn1c(SCC(=O)OCc2ccccc2)nc2c1c(=O)[nH]c(=O)n2C	i	31.6µM	i	i	i	i
COc1ccc(C)c2sc(NC(=O)c3ccc(S(=O)(=O)N4CCOCC4)cc3)nc12	nt	i	i	i	i	nt
CC(=O)c1sc2nsc(SCCN3CCCC3)c2c1N	i	i	89.1µM	?	?	i
COc1ccc(CN2C(=O)c3cccnc3C2Nc2ccc(OC)c(Cl)c2)cc1 (stereo not drawn)	i	?	50µM	i	?	i
CC(C)C[C@H](NC(=O)c1[nH]cnc1C(=O)N[C@@H](C)C(=O)OCc1ccccc1)C(=O)OCc1ccccc1	i	nt	i	i	nt	i
CC1CCCCN1C(=O)COC(=O)c1cc([N+](=O)[O-])ccc1N (stereo not drawn)	i	39.8µM	i	i	i	i
CCOC(=O)c1c(NC(=O)COc2ccc(Br)cc2)sc(C(C)=O)c1C	nt	14µM	i	i	i	nt
Cc1ccc2nc(CSc3nnc(NC(=O)COc4ccccc4)s3)cc(=O)n2c1	nt	i	i	i	i	nt
CCc1ccc(-n2c(N3CCN(c4cccc(Cl)c4)CC3)nc3ccccc3c2=O)cc1	nt	i	i	i	nt	nt
Cc1ccccc1Nc1ccc2nonc2c1[N+](=O)[O-]	i	i	i	i	?	i
CCn1c(CS(=O)Cc2ccc(Cl)cc2Cl)nnc1SCc1c(Cl)cccc1Cl (stereo not drawn)	i	15.8µM	i	i	i	i
O=C1CC(c2ccc(O)c(O)c2)Oc2c1ccc(O)c2O (stereo not drawn)	i	i	8.9µM	?	10µM	i
CCc1nnc(NC(=O)c2ccc(S(=O)(=O)N(CC(C)C)CC(C)C)cc2)o1	i	i	i	i	i	i
C=CCNC(=S)NS(=O)(=O)c1cccs1	i	18µM	i	i	i	i
CCC(C(=O)Nc1ccc(N2CCOCC2)c(S(=O)(=O)Nc2ccccc2OC)c1)c1ccccc1 (stereo not drawn)	i	nt	i	i	nt	i
COc1cccc(C(=O)Nc2cc3c(cc2N2CCOCC2)n(C)c(=O)n3C)c1	i	20µM	i	i	?	i
CC1CC1C(=O)Nc1cc(S(=O)(=O)N2CCOCC2)ccc1N1CCCC1 (stereo not drawn)	i	?	i	i	i	i
COC(=O)CN1C(=O)CSc2ccc(S(=O)(=O)N3CCOCC3)cc21	nt	?	i	i	i	nt
S=c1[nH]nc(COc2ccccc2)n1/N=C/c1ccco1	i	i	18µM	i	?	i
CCCC1(C(=O)OCC)NC(c2ccc(N(C)C)cc2)C2C(=O)N(c3ccc(F)cc3)C(=O)C21 (stereo not drawn)	i	2.5µM	i	i	i	?
O=C(CSc1ncn[nH]1)N1N=C(c2ccc(Cl)cc2)CC1c1ccco1 (stereo not drawn)	i	?	i	i	i	i
O=C(NCCc1ccccc1)C(=O)NCC1OCCN1S(=O)(=O)c1ccc2c(c1)OCCO2 (stereo not drawn)	i	nt	i	i	i	i
CCOC(=O)c1ccc2c(c1)n(CC)c(C)[n+]2CC	i	?	i	i	i	i
COc1cc2nc(NCCc3ccc(Cl)cc3)n3nc(-c4ccccc4)nc3c2cc1OC	nt	i	i	i	i	nt
Cc1cccc(NS(=O)(=O)c2ccc3c(c2)[C@H]2C=CC[C@H]2[C@@H](c2ccc(F)cc2)N3)c1	nt	13µM	?	?	i	nt
SMILES	CtBP-E1A inh	G9a block	JMJD2A Tudor inh	HP1b chromo inh	BAZ2B inh	Six1-Eya2 blk
O=C(CNCCC1=CCCCC1)Nc1ccccc1N1CCCCC1	i	1.8µM	5.6µM	?	50µM	i
O=C(NNC(=O)C1C2C=CC(C2)C1C(=O)O)c1ccccc1O (stereo not drawn)	i	i	i	i	50.1µM	i
CCC1(C)Cc2ccccc2-c2nc(NCCO)n(-c3ccc(C)cc3)c(=O)c21 (stereo not drawn)	i	i	i	i	i	i
CCOc1ccc(CN2CCNC(=O)C2CC(=O)NCCc2ccccn2)cc1 (stereo not drawn)	i	56µM	i	i	i	i
OC(CN1CCNCC1)Cn1c2ccccc2c2ccccc21 (stereo not drawn)	i	50.1µM	i	i	i	i
Clc1ccc(OCCN2CCCCC2)cc1Cl	i	?	22.4µM	i	?	i
COc1ccc(/C=N/NC(=O)c2cccnc2)cc1CN1CCc2ccccc2C1	i	i	i	i	i	i
O=C(NCc1cccs1)c1ccc(Cn2c(SCc3ccccc3)nc3cccnc32)cc1	nt	i	i	i	i	nt
COc1ccc(NC(=O)CSc2nnc(NC(=O)NC3CCCCC3)s2)cc1OC	nt	i	i	i	i	nt
CCOc1ccc(C(=O)Nc2cc(C)ccn2)cc1	i	?	12.6µM	i	i	i
CCOC(=O)c1sc(-n2[nH]c(C)cc2=O)nc1C	i	28µM	i	i	i	i
Cc1nn(CC(=O)N2CCN(c3cccc(Cl)c3)CC2)c(=O)c2c1sc1ccccc12	nt	?	i	i	i	nt
O=S(=O)(Nc1ccc(N=Nc2ccc(O)c3ccccc23)cc1)c1ccccc1	?	?	25µM	40µM	40µM	?
OC(CNCc1ccccc1)c1ccccc1 (stereo not drawn)	i	i	i	i	i	i
O=C(OCc1ccccc1Cl)c1ccc(-c2nnn(Cc3ccccc3Cl)n2)cc1	nt	i	i	i	i	nt
CCc1sc(Nc2cccc(Cl)c2)nc1-c1cc2cccc(OC)c2oc1=O	nt	i	i	i	i	nt
Cc1ccc2onc(CC(=O)N3CCN(c4cccc(C)c4C)CC3)c2c1	nt	?	i	i	i	nt
CCOc1ccccc1NC(=S)N1CCN(c2ccc(O)cc2)CC1	nt	35.5µM	?	i	i	i
CCCCN(CC)CCNC(=O)CN1C(=O)COc2ccc(S(=O)(=O)N3CCOCC3)cc21	nt	i	i	i	i	nt
COc1cc(OC)cc(C(=O)NC(=S)NNC(=O)Cc2cccs2)c1	nt	8.9µM	i	i	i	i
CCS(=O)(=O)c1nc(S(=O)(=O)c2ccc(C)cc2)c(NCC(C)C)s1	nt	i	i	i	i	nt
O=c1c2c3nc4ccccc4nc3n(Cc3ccccc3)c2ncn1Cc1ccco1	i	?	i	i	50µM	i
O=[N+]([O-])c1cccc(-c2n[nH]c(=S)n2-c2ccc(Br)cc2)c1	i	6.3µM	?	i	i	i
